Among all 96,000 compounds or so, about 1,400 (1.5%) were called active. The sample holds actives, similar compounds and a random draw of the others, so the mix is not that of the screen.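 The calls were made as follows: active = activation factor of 2 or more for CYP2C9 at a 5 µM dose; inactive = the rest.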
biological target: Cytochrome P450 2C9 (Homo sapiens) (UniProt P11712); experiment: enhancers of cytochrome P450 2C9 turnover – biochemical, luminescence, primary screen (AID 1024); settings: recombinant CYP2C9, luciferin-H conversion, at 5 µM, stronger effect = higher value, factor 1 = untreated enzyme, 0 = blocked;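 also: 0 = sulfaphenazole-blocked wells and 1 = vehicle-only wells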
Sequence (P11712 whole entry, looked up): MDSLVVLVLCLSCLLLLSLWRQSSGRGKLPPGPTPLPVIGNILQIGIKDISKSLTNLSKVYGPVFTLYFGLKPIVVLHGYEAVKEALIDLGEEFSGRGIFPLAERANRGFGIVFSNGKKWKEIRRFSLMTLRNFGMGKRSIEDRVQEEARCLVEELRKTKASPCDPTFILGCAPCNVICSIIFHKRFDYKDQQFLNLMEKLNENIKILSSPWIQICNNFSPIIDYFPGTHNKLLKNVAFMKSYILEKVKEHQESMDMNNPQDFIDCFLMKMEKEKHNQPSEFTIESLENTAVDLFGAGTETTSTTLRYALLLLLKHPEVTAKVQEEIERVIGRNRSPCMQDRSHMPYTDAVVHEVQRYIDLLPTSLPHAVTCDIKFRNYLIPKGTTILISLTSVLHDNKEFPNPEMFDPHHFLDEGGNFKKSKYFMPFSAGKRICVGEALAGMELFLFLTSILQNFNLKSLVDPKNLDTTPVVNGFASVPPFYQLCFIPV

Question: How did the activation factor turn out when `Cn1c(=O)cc(OCCCC(=O)N2CCN(Cc3ccc4c(c3)OCO4)CC2)c2ccccc21` was run?
Answer: 0.9 (inactive)

Question: With `COc1cc(OC)c(C(=O)Nc2ccc(N(C)C)cc2)cc1OC` as the compound, how does the activation factor read?
Answer: 0.7 (inactive)

Question: `CCOc1cc(C)c(Cl)cc1S(=O)(=O)n1nnc2ccccc21` was tested. Which activation factor did it give?
Answer: 0.6 (inactive)

Question: `O=C(/C=C\NCC(=O)c1ccccc1)c1ccccc1` was tested. Which activation factor did it give?
Answer: 0.9 (inactive)

Question: `CCOc1ccc(NC(=O)Nc2ccc(N(C)C(C)=O)cc2)cc1` was tested. Which activation factor did it give?
Answer: 1.1 (inactive)

Question: For `COC(=O)Cc1cc(=O)oc2c(C)c(O)ccc12`, which activation factor is on record?
Answer: 1.2 (inactive)

Question: `O=C1Nc2c(Br)cc(Br)cc2C1(O)N1CCOCC1` (stereo not given) was tested. Which activation factor did it give?
Answer: 3 (active)

Question: `COc1ccccc1NC(=O)/C=C/C(N)=O` was tested. Which activation factor did it give?
Answer: 1.2 (inactive)

Question: With `COc1ccc(CNC(=O)C2CCC(CNc3c(N4CCOCC4)c(=O)c3=O)CC2)cc1` (stereo not given) as the compound, how does the activation factor read?
Answer: 1.1 (inactive)

Question: `COc1ccc(CCNS(=O)(=O)c2ccc(F)cc2)cc1OC` was tested. Which activation factor did it give?
Answer: 0.2 (inactive)

Question: `O=C(NC1CCCCC1)C1c2ccccc2C(=O)N1Cc1ccco1` (stereo not given) was tested. Which activation factor did it give?
Answer: 0.9 (inactive)

Question: Which activation factor does the source give for `COc1ccccc1-c1nnc(SCC(=O)N2CC(C)CC(C)C2)o1` (stereo not given) here?
Answer: 3.9 (active)

Question: For `Cc1nn(Cc2ccc(Cl)c(Cl)c2)c(C)c1NC(=O)c1cc(C2CC2)on1`, which activation factor is on record?
Answer: 0 (inactive)

Question: For `COc1ccc(Cl)cc1C(=O)Nc1ccc(N(C)C(C)=O)cc1`, which activation factor is on record?
Answer: 3.1 (active)

Question: For `FC(F)(F)c1cccc(-c2cc3ccccc3nc2N2CCCC2)c1`, which activation factor is on record?
Answer: 0.9 (inactive)

Question: Which activation factor does the source give for `COc1ccc(C2SCCN2S(=O)(=O)c2ccccc2)cc1OC` (stereo not given) here?
Answer: 2.1 (active)

Question: Which activation factor does the source give for `COc1ccccc1Cc1nc(-c2ccc(C)cc2)no1` here?
Answer: 0.9 (inactive)

Question: With `COc1ccc(NC(=O)C2CCCN(S(=O)(=O)c3cccc4cccnc34)C2)cc1OC` (stereo not given) as the compound, how does the activation factor read?
Answer: 1.2 (inactive)

Question: With `O=C(CSCc1ccc([N+](=O)[O-])cc1)NCCSCc1ccccc1` as the compound, how does the activation factor read?
Answer: 0.6 (inactive)

Question: How did the activation factor turn out when `Cc1cc(C)c(S(=O)(=O)NCCCN2CCOCC2)cc1Br` was run?
Answer: 2 (active)

Question: With `CC1CC(C)CN(S(=O)(=O)c2cccc(C(=O)N3C(=O)c4cccc(N)c4C3=O)c2)C1` (stereo not given) as the compound, how does the activation factor read?
Answer: 0.9 (inactive)

Question: With `Cc1ccc(C(=O)OC2=CC(=O)CC(C)(C)C2)cc1` as the compound, how does the activation factor read?
Answer: 0.7 (inactive)

Question: Which activation factor does the source give for `O=C(NCc1ccccn1)c1cc(-c2ccccc2Cl)on1` here?
Answer: 2.6 (active)

Question: Which activation factor does the source give for `COc1ccc(S(=O)(=O)N2CCCC(C(=O)N3CCN(C)CC3)C2)cc1C` (stereo not given) here?
Answer: 1.2 (inactive)

Question: How did the activation factor turn out when `COc1ccc(S(=O)(=O)N2CCC(C(=O)N3CCc4ccccc4C3)CC2)cc1OC` was run?
Answer: 0.5 (inactive)

Question: Which activation factor does the source give for `Cc1ccsc1/C=C1\SC(N2CCOCC2)=NC1=O` here?
Answer: 1.2 (inactive)

Question: `CCOC(=O)c1sc2nc(SC)nc(-c3ccccc3)c2c1N` was tested. Which activation factor did it give?
Answer: 0.9 (inactive)

Question: With `COc1ccc(/C=C2\CCCC3C2=NN(C(=O)c2scnc2C)C3c2ccc(OC)cc2)cc1` (stereo not given) as the compound, how does the activation factor read?
Answer: 0.2 (inactive)

Question: Which activation factor does the source give for `CCCc1cc(=O)[nH]c(SCC(=O)c2cc(C)n(CCC)c2C)n1` here?
Answer: 0.9 (inactive)

Question: How did the activation factor turn out when `CCN(Cc1ccccc1)C(=O)CSc1nc(C)cc2c1C(=O)OC2` was run?
Answer: 2.3 (active)

Question: For `Cc1cccc(NC(=O)C2CCCN2S(=O)(=O)c2ccc(F)cc2)c1C` (stereo not given), which activation factor is on record?
Answer: 2.5 (active)

Question: Which activation factor does the source give for `O=C(Nc1ccc(S(=O)(=O)N2CCc3ccccc3C2)cc1)c1ccccc1` here?
Answer: 1 (inactive)

Question: Which activation factor does the source give for `CCN(CC)c1ccc(/C=N/Nc2nc(C)cc(=O)[nH]2)cc1` here?
Answer: 1.2 (inactive)

Question: How did the activation factor turn out when `O=C(Cn1nc(C(F)(F)F)c2c1CCC2)NCc1ccc(F)cc1` was run?
Answer: 3.2 (active)

Question: For `Cc1cccc(N(CC(=O)Nc2ccc(-c3nc4ccc(C)cc4s3)cc2)S(C)(=O)=O)c1`, which activation factor is on record?
Answer: 0.9 (inactive)

Question: For `Cn1nc([N+](=O)[O-])nc1Sc1ccc(C(C)(C)C)cc1`, which activation factor is on record?
Answer: 0.9 (inactive)

Question: Which activation factor does the source give for `CCCCNCc1ccc(SC)cc1` here?
Answer: 1 (inactive)

Question: With `O=C(CCCCn1c(=O)[nH]c2ccccc2c1=O)NCc1ccc2c(c1)OCO2` as the compound, how does the activation factor read?
Answer: 0.3 (inactive)

Question: How did the activation factor turn out when `CC(C)C(=O)Nc1cccc(C(=O)Nc2ccc3c(c2)OCO3)c1` was run?
Answer: 0.4 (inactive)

Question: How did the activation factor turn out when `COc1cccc(/C=N\Nc2nncc(-c3ccccc3)n2)c1` was run?
Answer: 0.9 (inactive)

Question: How did the activation factor turn out when `Cc1ccc(CNC(=O)c2ccccc2CCc2ccccc2)cc1` was run?
Answer: 0.7 (inactive)

Question: For `COc1cccc(C(=O)Nc2ccc(N3CCCC3)cc2)c1`, which activation factor is on record?
Answer: 0.9 (inactive)

Question: How did the activation factor turn out when `O=C(N/N=C/c1ccsc1)c1cc(O)cc(O)c1` was run?
Answer: 0.9 (inactive)

Question: How did the activation factor turn out when `O=C(COc1ccc(Br)cc1F)NC1CCN(Cc2ccccc2)CC1` was run?
Answer: 0.7 (inactive)

Question: `Cc1ccc(-c2nn(-c3ccccc3)cc2/C=N/NC(=O)c2ccc3c(c2)OCO3)cc1` was tested. Which activation factor did it give?
Answer: 0.2 (inactive)

Question: For `CCN(CC)S(=O)(=O)c1ccc2c3c(cccc13)C(=O)S2`, which activation factor is on record?
Answer: 1.5 (inactive)

Question: For `O=S(=O)(NCC1CCCO1)c1ccc2ccccc2c1` (stereo not given), which activation factor is on record?
Answer: 3 (active)

Question: For `Cc1csc(=NC(=O)c2ccccc2)n1CCO`, which activation factor is on record?
Answer: 0.7 (inactive)

Question: Which activation factor does the source give for `O=C(O)C1CCCN(S(=O)(=O)c2cccc3cccnc23)C1` (stereo not given) here?
Answer: 1.2 (inactive)

Question: Which activation factor does the source give for `CCOC(=O)C1CN(S(=O)(=O)c2ccc(F)cc2)C1` here?
Answer: 0.9 (inactive)

Question: `COc1ccc(NC(=O)c2cccc(NC(=O)c3ccco3)c2)c(OC)c1` was tested. Which activation factor did it give?
Answer: 1.5 (inactive)

Question: How did the activation factor turn out when `Cc1onc(-c2c(Cl)cccc2Cl)c1C(=O)c1c[nH]c(C(=O)NC2CC2)c1` was run?
Answer: 0.9 (inactive)

Question: How did the activation factor turn out when `CCOc1ccc(C(=O)Nc2cc(OC)ccc2OC)cc1` was run?
Answer: 2.1 (active)

Question: `Cc1ccc2c(c1)-c1c(ssc1=S)C(C)(C)N2C(=O)CN1C(=O)c2ccccc2C1=O` was tested. Which activation factor did it give?
Answer: 0.2 (inactive)

Question: For `CS(=O)(=O)N1CCN(C(=O)c2cc3ccccc3oc2=O)CC1`, which activation factor is on record?
Answer: 1 (inactive)

Question: `CCC(=O)Nc1ccc(S(=O)(=O)NCC2CCCO2)cc1` (stereo not given) was tested. Which activation factor did it give?
Answer: 1 (inactive)

Question: For `CCCCOCCCNC(=O)c1ccccc1OCC`, which activation factor is on record?
Answer: 2.9 (active)

Question: Which activation factor does the source give for `COC(=O)c1ccccc1NC(=O)Cn1nc(C(F)(F)F)c2c1CCC2` here?
Answer: 0.8 (inactive)

Question: For `Cc1ccc2nc(SCc3nnc(-c4ccccc4[N+](=O)[O-])o3)c(C#N)cc2c1`, which activation factor is on record?
Answer: 0.8 (inactive)

Question: For `CCc1cccc2c(C=C(C#N)C#N)cn(CC(=O)N3CCCCC3)c12`, which activation factor is on record?
Answer: 1 (inactive)

Question: `CCOc1ccc(S(=O)(=O)NCC2CCCO2)cc1` (stereo not given) was tested. Which activation factor did it give?
Answer: 0.9 (inactive)

Question: For `O=C(CSc1nc(C2CC2)nc2ccccc12)Nc1ccc2c(c1)OCCO2`, which activation factor is on record?
Answer: 0.6 (inactive)

Question: With `O=C(CSCc1ccccc1)N1CCc2ccccc21` as the compound, how does the activation factor read?
Answer: 1.1 (inactive)

Question: For `Cc1ccc(N2CCN(/N=C/c3cccs3)CC2)cc1`, which activation factor is on record?
Answer: 1.1 (inactive)

Question: With `CC(C)(C)NS(=O)(=O)CC12CCC(CC1=O)C2(C)C` (stereo not given) as the compound, how does the activation factor read?
Answer: 0.8 (inactive)

Source: PubChem BioAssay AID1024 (Sanford-Burnham Center for Chemical Genomics, 2008)
